# A549 viability: counter-screen for Nrf2 inhibitors: cytotoxicity in A549 cells | AID 504648 | actives 0.16% (n = 390,000) | A549 ARE-Fluc cells, CellTiter-Fluor viability, 18-24 h | Potency, µM (highest dose often 46 µM), for inactives: top-dose activity change, negative = cytotoxicity, hits mostly inhibitors; further: on the % scale 0 is the no-effect control and ±100 the full control effect
#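 A549 ARE_Fluc cells in 5% FBS OPTI-MEM were exposed to compounds in concentration-response for 18-24 h at 37 deg C. Viability was read by CellTiter-Fluor fluorescence (Ex 405/Em 525) after 30 min, before the luciferase read.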
# ATXN2 expr inh: inhibitors of ATXN2 expression; actives 0.72% (n = 360,000); HEK-293 ATXN2-luciferase reporter, luminescence, 24 h; Potency, µM (highest dose often 57 µM), without a hit: at the highest dose activity change, negative = inhibition, most hits filed as inhibitors; further: on the % scale 0 is the no-effect control and ±100 the full control effect; nearly all actives have a fitted effect of over 55% in size
#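 qHTS (up to 57 uM final) was run with 24 h compound exposure of reporter cells at 37 °C. Each well was multiplexed: SteadyGlo luminescence measured ATXN2-luciferase expression after a fluorogenic Gly-Phe-AFC viability readout (25 uM final).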
# Nrf2 inh: inhibitors of Nrf2 signaling; A549 ARE-Fluc reporter, luciferase luminescence, 18-24 h; Potency, µM (series often up to 46 µM), inactives show at the highest dose activity change, negative = inhibition, hits mostly inhibitors; actives 2.1% (n = 360,000); AID 504444; further: on the % scale 0 is the no-effect control and ±100 the full control effect; nearly all actives have a fitted effect of over 60% in size
#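 A549 ARE_Fluc cells, 5000/well, 5% FBS OPTI-MEM; compounds in dose-response, 18-24 h at 37 °C/5% CO2; CellTiter-Fluor viability read (Ex 405/Em 525), then BugLite luciferase luminescence = Nrf2 activity.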
# S2 tox: viability counter-screen for ATXN expression inhibitors; S2 cells (HEK-293 line with an ATXN2-luciferase reporter) viability, CellTiter-Fluor protease fluorescence, 24 h; Potency, µM (doses to about 56.7 µM), most hits filed as cytotoxic; actives 0.49% (n = 400,000); AID 651635; further: nearly all actives have a fitted effect of over 40% in size
# HepG2 viability: counter-screen for TGF-b inhibitors: cytotoxicity in HepG2 cells | HepG2 CAGA-GFP viability, ATP luminescence, 18 h | Potency, µM (highest dose often 46.1 µM), for inactives: at the highest dose activity change, negative = cytotoxicity, usual class: cytotoxic | actives 0.76% (n = 410,000) | AID 588856
#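 CellTiter-Glo luminescence gave cytotoxicity after 18 hours at 37 degrees C. The cells were HepG2 CAGA-GFP in 1% FBS DMEM, stimulated with 500 pg/mL TGF-beta after compound addition. %Activity was normalised to no-cell wells (complete cell-killing) and DMSO (no toxicity), and curves were fitted and classified.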
# TGFb inhibitor: blocks TGF-b signaling | HepG2 CAGA-GFP TGF-b/SMAD3 reporter, GFP fluorescence, 18 h; TGF-beta stimulated, 500 pg/mL final | Potency, µM (highest dose often 46.1 µM), for inactives: at the top dose activity, negative = inhibition, actives largely listed as inhibitors | actives 1.2% (n = 410,000) | AID 588855; further: on the % scale 0 is the no-effect control and ±100 the full control effect; nearly all actives have a fitted effect of over 65% in size
#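 Per well, imaged GFP fluorescence of HEPG2 CAGA-GFP cells gives the signal; cells get compound, then TGF-beta (500 pg/mL final), 18 h at 37 degrees C; %Activity versus -TGF-beta and +DMSO controls.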
# Starred values were filed as active, the others as inactive; i = inactive; ? = inconclusive; nt = no result shown. An excerpt weighted towards active compounds, which were near 3.8% of everything screened. The call rests on the fitted dose curve; in most records, active means well fitted curve in the direction sought with a large enough effect; inconclusive means small, poorly fitted or top-dose-only effect, or another doubt; inactive means no such curve, though single readings can be large; an effect the other way counts as inactive or inconclusive. Potency means the concentration at half of the fitted maximal effect.
SMILES,A549 viability,ATXN2 expr inh,Nrf2 inh,S2 tox,HepG2 viability,TGFb inhibitor
CC1Cc2cc(S(=O)(=O)N3CCN(c4cccc(Cl)c4)CC3)ccc2N1C(=O)C1CC1 (centres undefined),2%,-3%,?,i,-7%,-1%
O=C(Cc1csc(-c2ccc(Cl)cc2)n1)Nc1cccc(S(=O)(=O)NC2=NCCC2)c1,?,?,23µM*,i,-22%,-34%
O=C(O)c1ccccc1C(=O)Nc1ccccc1,-7%,3%,-2%,i,-5%,-23%
CC(C)NC(=O)N(C)C[C@H]1Oc2c(NC(=O)Cc3ccccc3)cccc2C(=O)N([C@H](C)CO)C[C@@H]1C,1%,1%,14%,i,-33%,17%
CCO[C@@H]1OC(C(=O)N2CCN(Cc3ccc4c(c3)OCO4)CC2)=C[C@H](C2CCCCC2)[C@H]1CCCO,-6%,?,-25%,18µM*,-1%,?
CCCCNc1c(-c2ccc(SC(C)CC)c(OC)c2)nc2ccc(C)cn12 (centres undefined),?,?,?,?,20µM*,?
Cc1cc(Cl)ccc1NC(=S)NCCC(c1ccccc1)c1ccccc1,?,?,16µM*,?,-27%,?
Cc1ccc(S(=O)(=O)N2[C@@H](c3ccc(C(C)(C)C)cc3)C(C(=O)O)=CC[C@H]2c2ccc(Cl)c(Cl)c2)cc1,-2%,3%,-10%,i,-5%,?
CCc1ccc(OC)c(S(=O)(=O)Nc2ccc(Cc3ccncc3)cc2)c1,-23%,-32%,18µM*,i,-19%,?
CCOc1ccccc1C(=O)OCC(=O)Nc1cccc(S(=O)(=O)N2CCCC2)c1,-5%,4%,9%,i,0%,-14%
CCc1nc2ccc(C(=O)NCCCn3ccnc3)cn2c1N(C)Cc1ccc(N(C)C)cc1,nt,3%,nt,i,-3%,22%
CC1CCCN(C(=O)Cn2ncc3c([nH]c4ccccc43)c2=O)C1 (centres undefined),10%,-1%,20%,i,-7%,0%
COc1ccc(OC)c(-c2ccnc(-n3ncc(C(=O)NC(C)(C)CO)c3C3CC3)n2)c1,nt,nt,nt,i,nt,nt
c1cn2c(NC3CCCCC3)c(-c3ccc(SC4CCCCC4)cc3)nc2cn1,7%,10%,3%,nt,-1%,2.8µM*
Cn1cnnc1SCC(=O)NC1CC1,-2%,-2%,4%,?,7%,17%
COc1ccc(/C=N/Nc2nnc(C)n2N)cc1OC(C)=O,3%,-3%,-7%,i,13µM*,10µM*
COc1cccc(C(=O)NCCN2CCC(n3c(=O)[nH]c4ccccc43)CC2)c1,nt,15%,nt,i,nt,nt
CCN(c1cccc(C)c1)S(=O)(=O)c1cc(CN2C(=O)c3cccnc3C2=O)ccc1OC,1%,2%,-3%,i,11µM*,2%
COc1cc(NC(=O)c2c(C)oc3ncnc(N4CCCCC4)c23)cc(OC)c1,-5%,nt,10%,nt,-30%,?
O=C(Nc1ncccn1)c1cc([N+](=O)[O-])cc([N+](=O)[O-])c1,1%,1%,-3%,i,-11%,-8%
CNC(=O)C1CCN(Cc2cc3ccccc3n2Cc2ccccc2C)CC1,-1%,-18%,nt,?,-35%,-29%
Cc1cc(C)cc(C(=O)Nc2ccc(NC(=O)c3cccs3)cc2)c1,?,?,18µM*,i,-27%,?
CC(=O)c1ccc(NC(=O)C(Cc2ccccc2)n2cccc2)cc1 (centres undefined),0%,1%,5%,i,1%,-6%
COc1cc(NC(=O)c2cc(-c3ccccc3)nc3c2cnn3C(C)C)cc(OC)c1OC,?,?,?,i,3%,4%
NNc1ccc2c(C(F)(F)F)cc(C(F)(F)F)nc2n1,-10%,-6%,?,i,0%,0%
SMILES,A549 viability,ATXN2 expr inh,Nrf2 inh,S2 tox,HepG2 viability,TGFb inhibitor
CC(=O)C1=C(c2ccc(Br)cc2)C(=O)c2ccccc2C1=O,-4%,3.5µM*,?,7.1µM*,-99%,?
O=C(CCCN1C(=O)/C(=C/c2ccccc2Cl)SC1=S)NCCCN1CCOCC1,?,-38%,15µM*,?,-2%,?
CCc1ccc(CNC(=O)c2ccc(-c3nc(CSc4ccc(C)cc4)c(C)o3)cc2)cc1,-4%,9%,?,i,5%,-5%
O=C(c1cccs1)N1CCCc2cc(NS(=O)(=O)c3ccc(F)cc3F)ccc21,-3%,-17%,nt,?,-40%,?
CC1(Cc2ccccc2F)C(=O)Nc2c(Cl)ccc(Cl)c21 (centres undefined),nt,-11%,nt,i,-12%,?
O=c1cc(/C=C/c2cccs2)[nH]c2ccccc12,-14%,18%,13µM*,i,-37%,-2%
CC1C(=O)C(C)C(c2cc(Cl)ccc2O)NC1c1cc(Cl)ccc1O (centres undefined),?,25µM*,?,nt,-144%,?
Cc1ccc2ccc3ccc(C)nc3c2n1,-5%,?,?,?,-10%,?
COc1cccc(F)c1C(C[N+](=O)[O-])c1c(N)n(C)c(=O)n(C)c1=O (centres undefined),?,nt,?,20µM*,-123%,4µM*
COc1ccc(C2=Nc3ccccc3NC(=O)C2N(CCc2ccccc2)C(=O)c2cccs2)cc1 (centres undefined),nt,0%,nt,?,8%,?
COc1cc(CN2c3ccc(Br)cc3C(=O)CS2(=O)=O)cc(OC)c1,nt,nt,nt,nt,-59%,11µM*
O=C1NC[C@H](c2ccccc2)OC(=O)[C@H](Cc2ccc(F)cc2)C/C=C\C[C@H]1CC(=O)N(CCO)Cc1ccccc1,-17%,32µM*,-19%,?,-28%,?
Cc1ccc(-n2nc3c(N4CCC(C(=O)NC5CCC(C)CC5)CC4)nnc(C)c3c2C)cc1 (centres undefined),2%,-16%,18%,i,-16%,-27%
Cc1ccc(-c2nnc(CSc3nnc(COc4cccc5ccccc45)n3-c3ccccc3)o2)cc1,?,?,?,?,27%,13µM*
Cc1ccccc1C(c1ncccc1C)N(C)C(=O)C1CCN(CCOc2ccc(Cl)cc2Cl)CC1 (centres undefined),nt,?,nt,25µM*,-86%,?
CC1C/C(=N/NC(=O)c2cccc(F)c2)c2ccc(O)cc2C1 (centres undefined),-4%,10%,-3%,i,-30%,21%
